Inconclusive results are not listed. Entries that show only a call come without a potency. The source made the active and inactive calls. Calls follow the shape of the dose curve; as a rule, active = well fitted cell-killing curve with a large enough effect in the repeat runs; inconclusive = weak or mixed curves, or effect the other way; inactive = flat fitted curve, though single readings scatter.
Legend:
[1] = cAMP Responsive Elements (CRE) small molecule antagonists, cell-based qHTS assay: qHTS cell viability counter screen (AID 2060913); also: nearly all actives have a fitted effect of over 40% in size
How it was run: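 Cytotoxicity counter screen multiplexed with the CRE-bla antagonist read: HEK293T cells in DMEM with dialyzed FBS and 25 mM HEPES were treated 3 hrs under 0.25 uM final NKH477, then viability measured by CellTiter-Glo luminescence.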

[2] = cAMP Responsive Elements (CRE) small molecule agonists, cell-based qHTS assay: qHTS cell viability counter screen (AID 2060914); also: nearly all actives have a fitted effect of over 50% in size
How it was run: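 Luminescence read-out (CellTiter-Glo, 30 min RT) of ATP-based viability in CRE-bla HEK 293T cells, run in the same wells as the β-lactamase reporter assay after 3 h compound treatment at 37 °C.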

Row | SMILES | Potency [1] | Potency [2]
1 | CC(C)=C[C@@H]1[C@@H](C(=O)OCc2coc(Cc3ccccc3)c2)C1(C)C | inactive | inactive
2 | CCOC(=O)c1ccccc1N | inactive | inactive
3 | COC(=O)c1ccccc1CS(=O)(=O)NC(=O)Nc1nc(OC)cc(OC)n1 | inactive | inactive
4 | NNCCO | inactive | inactive
5 | CC(Oc1ccc(Cl)cc1Cl)C(=O)O (centres undefined) | inactive | inactive
6 | CCC(=O)c1ccccc1 | inactive | inactive
7 | CCOC(=O)C(SP(=S)(OC)OC)c1ccccc1 (centres undefined) | inactive | inactive
8 | OCCCCO | inactive | inactive
9 | CCCCCl | inactive | inactive
10 | O=C/C(Cl)=C(/Cl)C(=O)O | inactive | inactive
11 | CC1OC(C)OC(C)O1 (centres undefined) | inactive | inactive
12 | O=S1(=O)OC(c2cc(Br)c(O)c(Br)c2)(c2cc(Br)c(O)c(Br)c2)c2ccccc21 | inactive | inactive

— PubChem BioAssay (Tox21)
